PubChem BioAssay AID1159580 (chemical genetic matrix, 2015)
“And” between values parts separate entries of the source, which are not always exact repeats. Equal values may be shown once. Screen size: about 5,500 compounds; about 2,000 (36%) were called active. About 18% were inconclusive and are not listed. No stated cut-off is given here; in the data, active means normalized growth mostly below about 0.91 (no sharp cut-off); inconclusive means no clear call, values can overlap the other calls; inactive means mostly above about 0.92. The list shows a part of the results.

Test: chemical genetic growth profiling, strain panel (AID 1159580);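 further: tested at 20 µM; growth read once vehicle control cultures reached saturation at 30 °C; 1 = growth at the plate median or of vehicle wells; lower values mean less growth of the strain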
Details: S. cerevisiae deletion strains, growth OD

Measured: normalized growth

CN(C)CCOC(C)(c1ccccc1)c1ccccn1 (centres undefined)
inactive: locus YAL021C, strain ccr4, hits give low values 1.03 | locus YAL026C, strain drs2, hits give low values 1 | locus YAL030W, strain snc1, hits give low values 0.993 | locus YAL040C, strain CLN3, hits give low values 0.998 | locus YBL061C, strain skt5, hits give low values 1 | locus YBR009C, strain hhf1, hits give low values 1 | locus YBR021W, strain FUR4, hits give low values 1.01 | locus YBR023C, strain chs3, hits give low values 1.01 | locus YBR171W, strain sec66, hits give low values 1 | locus YBR229C, strain ROT2, hits give low values 1.01 | locus YBR231C, strain swc5, hits give low values 1 | locus YBR279W, strain paf1, hits give low values 1.01 | locus YCL011C, strain gbp2, hits give low values 1 | locus YCL016C, strain dcc1, hits give low values 1.01 | locus YCL029C, strain bik1, hits give low values 0.958 | locus YCL061C, strain MRC1 (second series), hits give low values 1.01 | locus YCL061C, strain MRC1, hits give low values 1.01 | locus YCL069W, strain vba3, hits give low values 1.02 | locus YCR088W, strain abp1, hits give low values 1.02 | locus YDL005C, strain med2, hits give low values 1.01 | locus YDL035C, strain GPR1, hits give low values 1.02 | locus YDL040C, strain nat1, hits give low values 1.01 | locus YDL074C, strain BRE1, hits give low values 0.977 | locus YDL101C, strain DUN1, hits give low values 0.989 | locus YDL185W, strain tfp1, hits give low values 0.953 | locus YDL192W, strain arf1, hits give low values 0.99 | locus YDR001C, strain nth1, hits give low values 1.01 | locus YDR069C, strain doa4, hits give low values 0.975 | locus YDR101C, strain arx1, hits give low values 0.993 | locus YDR137W, strain rgp1, hits give low values 0.991 | locus YDR150W, strain NUM1, hits give low values 1 | locus YDR159W, strain sac3, hits give low values 0.928 | locus YDR162C, strain NBP2, hits give low values 0.998 | locus YDR195W, strain ref2 0.995 | locus YDR297W, strain sur2, hits give low values 0.973 | locus YDR318W, strain mcm21, hits give low values 0.981 | locus YDR334W, strain swr1, hits give low values 1.01 | locus YDR335W, strain msn5, hits give low values 0.985 | locus YDR363W, strain ESC2, hits give low values 0.994 | locus YDR388W, hits give low values 0.989 | locus YDR392W, strain spt3, hits give low values 0.974 | locus YDR502C, strain sam2, hits give low values 0.998 | locus YEL003W, strain gim4, hits give low values 1.01 | locus YEL037C, strain rad23, hits give low values 1.01 | locus YEL061C, strain CIN8 (second series), hits give low values 1.01 | locus YEL061C, strain CIN8, hits give low values 0.991 | locus YER002W, strain NOP16, hits give low values 1 | locus YER015W, strain faa2, hits give low values 1.01 | locus YER016W, strain bim1, hits give low values 1.01 | locus YER110C, hits give low values 0.961 | locus YER111C, strain swi4, hits give low values 1.02 | locus YER155C, strain BEM2 (second series), hits give low values 0.99 | locus YER155C, strain BEM2, hits give low values 0.994 | locus YER167W, strain BCK2, hits give low values 0.986 | locus YFR010W, strain ubp6, hits give low values 1.02 | locus YGL078C, strain dbp3, hits give low values 0.981 | locus YGL086W, strain mad1, hits give low values 1.01 | locus YGL167C, strain pmr1, hits give low values 1 | locus YGL173C, strain kem1, hits give low values 1.03 | locus YGL227W, strain vid30, hits give low values 0.997 | locus YGL240W, strain doc1, hits give low values 1 | locus YGL248W, strain PDE1, hits give low values 0.979 | locus YGL253W, strain hxk2, hits give low values 1.01 | locus YGR135W, strain pre9, hits give low values 0.951 | locus YGR229C, strain SMI1, hits give low values 0.995 | locus YGR252W, strain gcn5, hits give low values 0.994 | locus YHR013C, strain ard1, hits give low values 0.986 | locus YHR027C, strain rpn1, hits give low values 1.01 | locus YHR030C, strain SLT2, hits give low values 1 and 1.04 | locus YHR079C, strain IRE1 (second series), hits give low values 0.974 | locus YHR079C, strain IRE1, hits give low values 1.03 | locus YHR094C, strain hxt1, hits give low values 0.985 | locus YHR129C, strain ARP1, hits give low values 1 | locus YHR142W, strain chs7, hits give low values 1.03 | locus YHR200W, strain rpn10, hits give low values 0.983 | locus YIL066C, strain RNR3, hits give low values 0.995 | locus YIL073C, strain SPO22, hits give low values 0.924 | locus YIL125W, strain kgd1, hits give low values 0.992 | locus YIR030C, strain dcg1, hits give low values 0.96 | locus YJL092W, strain hpr5, hits give low values 1.02 | locus YJL095W, strain BCK1 (second series), hits give low values 0.983 | locus YJL095W, strain BCK1, hits give low values 0.955 and 1.03 | locus YJL115W, strain asf1, hits give low values 1.01 | locus YJL129C, strain trk1, hits give low values 1.03 | locus YJL134W, strain LCB3, hits give low values 1 | locus YJL154C, strain vps35, hits give low values 1.01 | locus YJL164C, strain tpk1, hits give low values 1.01 | locus YJL166W, strain qcr8, hits give low values 1 | locus YJL168C, strain set2, hits give low values 0.991 | locus YJL187C, strain SWE1 (second series), hits give low values 0.977 | locus YJL187C, strain SWE1, hits give low values 0.999 | locus YJR043C, strain POL32, hits give low values 1.04 | locus YJR066W, strain TOR1, hits give low values 0.941 | locus YJR075W, strain HOC1, hits give low values 0.974 | locus YKL009W, strain mrt4, hits give low values 0.954 | locus YKL068W, hits give low values 0.983 | locus YKL085W, strain MDH1 (second series), hits give low values 0.971 | locus YKL085W, strain MDH1, hits give low values 0.971 | locus YKL160W, strain elf1, hits give low values 0.988 | locus YKR001C, strain vps1, hits give low values 0.976 | locus YKR026C, strain gcn3, hits give low values 1 | locus YKR091W, strain srl3, hits give low values 1.01 | locus YLL001W, strain dnm1, hits give low values 1.02 | locus YLL026W, hits give low values 1 | locus YLL041C, strain sdh2, hits give low values 0.963 | locus YLR027C, strain aat2, hits give low values 0.997 | locus YLR039C, strain RIC1, hits give low values 0.989 | locus YLR058C, strain SHM2, hits give low values 0.993 | locus YLR102C, strain apc9, hits give low values 0.976 | locus YLR113W, strain HOG1, hits give low values 1.07 | locus YLR221C, strain rsa3, hits give low values 1.01 | locus YLR258W, strain gsy2, hits give low values 0.985 | locus YLR262C, strain YPT6 (second series), hits give low values 1.05 | locus YLR262C, strain YPT6, hits give low values 0.939 | locus YLR268W, strain sec22, hits give low values 0.983 | locus YLR320W, strain mms22, hits give low values 0.984 | locus YLR330W, strain CHS5, hits give low values 0.995 | locus YLR342W, strain FKS1 (second series), hits give low values 1.07 | locus YLR342W, strain FKS1, hits give low values 1.02 | locus YLR357W, strain rsc2, hits give low values 1.02 | locus YLR370C, strain arc18, hits give low values 0.967 | locus YLR371W, strain rom2, hits give low values 0.97 | locus YLR384C, strain iki3, hits give low values 0.996 | locus YLR418C, strain cdc73, hits give low values 0.98 | locus YML016C, strain PPZ1, hits give low values 1 | locus YML032C, strain rad52, hits give low values 0.997 | locus YML120C, strain ndi1, hits give low values 0.995 | locus YML124C, strain tub3, hits give low values 0.985 | locus YMR058W, strain fet3, hits give low values 1.03 | locus YMR078C, strain ctf18, hits give low values 0.963 | locus YMR125W, strain sto1, hits give low values 1 | locus YMR129W, hits give low values 0.982 | locus YMR205C, strain PFK2, hits give low values 0.992 | locus YMR223W, strain ubp8, hits give low values 0.966 | locus YMR231W, strain pep5, hits give low values 1.01 | locus YMR263W, strain SAP30, hits give low values 0.991 | locus YMR307W, strain GAS1, hits give low values 1.04 and 0.992 | locus YNL067W, strain RPL9B, hits give low values 0.967 | locus YNL071W, strain lat1, hits give low values 1.01 | locus YNL175C, strain NOP13, hits give low values 0.992 | locus YNL183C, strain NPR1, hits give low values 1 | locus YNL197C, strain WHI3, hits give low values 0.982 | locus YNL209W, strain ssb2, hits give low values 1.02 | locus YNL224C, strain SQS1, hits give low values 1 | locus YNL233W, strain BNI4, hits give low values 0.986 | locus YNL248C, strain rpa49, hits give low values 1.04 | locus YNL250W, strain rad50, hits give low values 0.984 | locus YNL271C, strain bni1, hits give low values 0.987 | locus YNL298W, strain CLA4, hits give low values 0.989 | locus YNL307C, strain MCK1, hits give low values 0.983 | locus YNL322C, strain KRE1 (second series), hits give low values 1.01 | locus YNL322C, strain KRE1, hits give low values 0.994 | locus YNR049C, strain mso1, hits give low values 0.962 | locus YNR052C, strain pop2, hits give low values 0.977 | locus YOL012C, strain htz1 0.665 | locus YOL147C, strain pex11, hits give low values 0.984 | locus YOR001W, strain rrp6, hits give low values 1.03 | locus YOR061W, strain CKA2, hits give low values 0.996 | locus YOR069W, strain VPS5, hits give low values 0.999 | locus YOR070C, strain gyp1, hits give low values 1 | locus YOR080W, strain dia2, hits give low values 1.01 | locus YOR083W, strain WHI5 (second series), hits give low values 0.984 | locus YOR083W, strain WHI5, hits give low values 0.973 | locus YOR106W, strain vam3, hits give low values 1.02 | locus YOR136W, strain idh2, hits give low values 0.983 | locus YOR144C, strain elg1, hits give low values 0.993 | locus YOR184W, strain ser1, hits give low values 0.959 | locus YOR231W, strain MKK1, hits give low values 1.07 | locus YOR265W, strain rbl2, hits give low values 0.999 | locus YOR270C, strain vph1, hits give low values 1.07 | locus YOR290C, strain snf2, hits give low values 1.01 | locus YOR316C, strain cot1, hits give low values 0.975 | locus YPL051W, strain arl3, hits give low values 1 | locus YPL055C, strain LGE1, hits give low values 0.992 and 1.03 | locus YPL078C, strain atp4, hits give low values 1 | locus YPL106C, strain sse1, hits give low values 0.98 | locus YPL240C, strain hsp82, hits give low values 0.977 | locus YPL241C, strain CIN2, hits give low values 0.999 | locus YPL256C, strain CLN2, hits give low values 1.03 | locus YPR119W, strain clb2, hits give low values 0.98 | locus YPR141C, strain kar3, hits give low values 0.971 | locus YPR163C, strain tif3, hits give low values 0.977 | locus YPR167C, strain met16, hits give low values 0.98 | strain wtn01, hits give low values 0.996
